# The source made the active and inactive calls. How the calls were made is not given here.
# Target: Histone deacetylase 5 (Homo sapiens) (UniProt Q9UQL6)
# Assay: HDAC5 deacetylase inhibition, profiling panel, selectivity assay for E-cadherin restoration project, biochemical, human (AID 651915)
# Chain of Histone deacetylase 5 (Homo sapiens) (Q9UQL6 whole entry, looked up): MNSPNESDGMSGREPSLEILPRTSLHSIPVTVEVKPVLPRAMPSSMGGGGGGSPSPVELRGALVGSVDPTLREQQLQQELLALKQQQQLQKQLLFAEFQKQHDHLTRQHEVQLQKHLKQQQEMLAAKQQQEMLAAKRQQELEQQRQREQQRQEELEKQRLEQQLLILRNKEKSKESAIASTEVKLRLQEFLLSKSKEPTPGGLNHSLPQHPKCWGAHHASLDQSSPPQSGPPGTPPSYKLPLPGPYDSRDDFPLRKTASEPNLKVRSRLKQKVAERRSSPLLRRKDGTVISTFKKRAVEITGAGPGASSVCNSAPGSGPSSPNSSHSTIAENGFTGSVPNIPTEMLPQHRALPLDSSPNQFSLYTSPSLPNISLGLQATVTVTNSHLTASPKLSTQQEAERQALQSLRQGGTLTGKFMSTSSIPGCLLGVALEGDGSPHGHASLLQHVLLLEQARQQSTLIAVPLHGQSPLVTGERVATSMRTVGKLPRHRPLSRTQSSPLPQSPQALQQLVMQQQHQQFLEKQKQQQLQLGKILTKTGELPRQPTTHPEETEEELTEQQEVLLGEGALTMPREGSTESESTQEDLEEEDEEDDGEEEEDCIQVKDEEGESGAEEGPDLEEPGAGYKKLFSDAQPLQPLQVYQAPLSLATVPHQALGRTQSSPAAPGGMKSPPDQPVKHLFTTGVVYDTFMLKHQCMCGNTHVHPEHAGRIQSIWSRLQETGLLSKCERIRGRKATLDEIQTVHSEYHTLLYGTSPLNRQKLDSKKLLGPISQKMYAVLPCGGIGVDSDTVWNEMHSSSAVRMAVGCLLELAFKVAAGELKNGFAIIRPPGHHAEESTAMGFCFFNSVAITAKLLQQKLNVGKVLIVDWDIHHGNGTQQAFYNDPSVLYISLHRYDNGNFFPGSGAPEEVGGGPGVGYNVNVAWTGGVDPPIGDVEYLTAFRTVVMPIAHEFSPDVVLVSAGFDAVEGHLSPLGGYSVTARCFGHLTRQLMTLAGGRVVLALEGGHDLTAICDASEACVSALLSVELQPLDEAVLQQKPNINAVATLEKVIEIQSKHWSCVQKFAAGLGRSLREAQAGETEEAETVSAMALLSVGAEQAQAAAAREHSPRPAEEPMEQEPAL
smiles,measurement,value
O=C(NCCCNC(=O)c1ccc[nH]c1=O)c1cc(-c2ccccc2)on1,outcome,inactive
